Laboratory results reported in PubChem BioAssay (NCI).
This is part of a sample that, as a whole, favours compounds with a hit. Of some 79,000 tested, about 15% had one in any assay. The source made the active and inactive calls. Cut-off read from the data, not from the text of the source: active = growth inhibition above about 70%; inactive = the rest.

What was measured:
[1] = NCI Yeast Anticancer Drug Screen. Data for the rad50 strain (AID 155);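 note: 0% = growth of vehicle-only cultures of the same strain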; details: S. cerevisiae rad50 strain growth inhibition; at 50.0 µM; active compounds read high
Method in brief: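 Growth of the mutant yeast was measured after compound exposure and referenced to vehicle-treated cultures.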

[2] = NCI Yeast Anticancer Drug Screen. Data for the mec2-1 strain (AID 157); details: S. cerevisiae mec2-1 strain, at 50.0 µM, active compounds read high
Method in brief: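 Vehicle-treated cultures served as reference for growth inhibition of compound-exposed mec2-1 yeast.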

[3] = NCI Yeast Anticancer Drug Screen. Data for the sgs1 mgt1 strain (AID 161);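 note: 0% = growth of cultures given vehicle only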; details: S. cerevisiae sgs1 mgt1 strain, at 50.0 µM, active compounds read high
Method in brief: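 Genetically altered yeast, compound exposure, growth inhibition relative to vehicle.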

[4] = NCI Yeast Anticancer Drug Screen. Data for the cln2 rad14 strain (AID 165);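 note: 0% = growth equal to vehicle treated cultures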; details: S. cerevisiae cln2 rad14 strain, at 50.0 µM, active compounds read high
Method in brief: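 Each compound was tested on cln2 rad14 yeast. Inhibition of growth was calculated against vehicle-exposed controls.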

[5] = NCI Yeast Anticancer Drug Screen. Data for the bub3 strain (AID 167); details: S. cerevisiae bub3 mutant strain, at 50.0 µM, active compounds read high
Method in brief: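 Whole-cell yeast assay. The mutant strain was incubated with compounds, and growth inhibition was determined by comparison with vehicle-treated cells.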

[6] = NCI Yeast Anticancer Drug Screen. Data for the mlh1 rad18 strain (AID 175); details: S. cerevisiae mlh1 rad18 strain growth inhibition; at 50.0 µM; active compounds read high
Method in brief: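 Vehicle-treated cultures served as the reference for growth inhibition in a yeast strain carrying DNA damage repair alterations exposed to each compound.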

Measured: growth inhibition

BrC1(C2(Br)N(c3ccccc3)CCN2c2ccccc2)N(c2ccccc2)CCN1c1ccccc1
inactive: [1] 53% | [2] -1.55% | [3] 42.4% | [4] 10.2% | [5] 2% | [6] 11.6%

CCOc1ccccc1C=Nc1cc(C(C)C)c(O)cc1C
inactive: [1] -10.2% | [2] -17.2% | [3] 5.6% | [4] -4.6% | [5] 0.85% | [6] -12.3%

COc1cc2c(cc1C/C=C/c1cc(OC)c(OC)c(OC)c1)OCO2
inactive: [1] -1.95% | [2] -3.1% | [3] 22.8% | [4] -1.65% | [5] 8.55% | [6] 12.2%

Nc1nc2c(c(=O)[nH]1)CN(c1ccc(S(N)(=O)=O)cc1)CN2
inactive: [1] 25.9% | [2] -24.6% | [3] 0.5% | [4] -7.45% | [5] -26.4% | [6] -12.3%

O=C(CCN1CCCC1)Nc1ccc2sc3ccccc3c(=O)c2n1
inactive: [1] 38.5% | [2] -61.8% | [3] 8.75% | [4] 9.7% | [5] 16.6% | [6] 10.6%

CNc1ccc(C(=O)O)cc1
inactive: [1] -7.8% | [2] -14% | [3] -2.25% | [4] 5.1% | [5] -0.5% | [6] -9.9%

Clc1ccc(CNc2nc3ccccc3nc2-c2cccs2)c(Cl)c1
inactive: [1] -0.3% | [2] 16.8% | [3] 11.3% | [4] 5.25% | [5] 12.3% | [6] 18.7%

C1COC2(C1)CCCO2
inactive: [1] 21.6% | [2] -0.5% | [3] -27.2% | [4] 3.5% | [5] 23.2% | [6] -2.95%

O=C1CC(c2ccccc2)S(=O)c2ccccc2N1 (stereo unspecified)
inactive: [1] -7.5% | [2] 5.25% | [3] -9.9% | [4] 26.8% | [5] 11.6% | [6] -1.25%

CCCCCCCCCCCCOc1ccc(C(C)(C)C)cc1
inactive: [1] -12.2% | [2] -12.8% | [3] -22.1% | [4] 7.85% | [5] -36.8% | [6] -11.7%

Cc1nc(-c2nc(C)c(C(=O)NN(C)C)s2)sc1C(=O)NN(C)C
inactive: [1] 28.4% | [2] -7.8% | [3] 23.2% | [4] 23.7% | [5] 3.1% | [6] 22%

O=C(CNc1ccc2c(=S)c3ccccc3[nH]c2c1)Nc1ccccc1-c1ccccc1NC(=O)CNc1ccc2c(=S)c3ccccc3[nH]c2c1
active: [1] 88.6% | [2] 92.5% | [3] 92.1% | [4] 90.8% | [5] 90.7% | [6] 85.9%

CCc1ccc(NC(C)=O)cc1C
inactive: [1] -9.5% | [2] 11.7% | [3] -0.95% | [4] 27% | [5] -1.15% | [6] -9.9%

CN(/N=C1\C(=O)Nc2ccccc21)c1ccccc1
inactive: [1] 4.65% | [2] -3.15% | [3] 13.6% | [4] -37.9% | [5] 3.85% | [6] 17.6%

CSc1ncc(CO)c(NC(C)(C)C)n1
inactive: [1] 2.65% | [2] 5.7% | [3] 0.55% | [4] -19.8% | [5] -0.75% | [6] 10.5%

CCc1ccccc1OCc1ccccc1
inactive: [1] 18.4% | [2] 11.8% | [3] 14.2% | [4] 6.9% | [5] 1% | [6] 1.75%

COc1cccc(N2C(=O)c3c(c4[nH]c5ccccc5c4c4ccc(C(C)(C)C)cc34)C2=O)c1
inactive: [1] -19.2% | [2] -15.1% | [3] -15.4% | [4] 18.3% | [5] -34% | [6] -12.1%

NCCCCCC(CCN)SCC1OC(n2cnc3c(N)ncnc32)C(O)C1O (stereo unspecified)
inactive: [1] 17.6% | [2] -2.45% | [3] -5.1% | [4] -7.45% | [5] -0.95% | [6] 25.9%

COC(=O)C(C#N)(CCC(=O)c1ccccc1)CCC(=O)c1ccccc1
inactive: [1] 13.3% | [2] 17.3% | [3] 10.2% | [4] -8.65% | [5] 17.8% | [6] 9.8%

OCCNCN(CNCCO)c1nc(N(CNCCO)CNCCO)nc(N(CNCCO)CNCCO)n1
inactive: [1] 55.6% | [2] 19.7% | [3] 32.6% | [4] -49.5% | [5] 2.8% | [6] 12.4%

CCCCCC(=O)Oc1c(C(C)CC)cc([N+](=O)[O-])cc1[N+](=O)[O-] (stereo unspecified)
active: [1] 97.5% | [2] 97% | [3] 98.5% | [4] 97.7% | [5] 97.3% | [6] 98.2%

NNC(=O)c1ccc[n+](CCc2ccccc2)c1
inactive: [1] -1.25% | [2] -8.55% | [3] -34% | [4] -34% | [5] -30.4% | [6] -5.5%

CC(CO)(CO)N1C(=O)C2C3c4ccccc4C(c4ccccc43)C2C1=O (stereo unspecified)
inactive: [1] -2% | [2] 1.05% | [3] 1.65% | [4] -3.15% | [5] -3.95% | [6] -28.7%

O=C(O)COc1ccccc1P(=O)(c1ccccc1)c1ccccc1
inactive: [1] 23.1% | [2] 17.4% | [3] 9.7% | [4] 35.8% | [5] 22.4% | [6] 23%

CCC/C(=N/O)C(=O)OCC
inactive: [1] -3.4% | [2] 14.9% | [3] 6.4% | [4] 6.25% | [5] 4.4% | [6] -4.6%

CCCCCCCCCCCCCCCCCC(=O)Oc1c(C(C)CC)cc([N+](=O)[O-])cc1[N+](=O)[O-] (stereo unspecified)
inactive: [1] 13.2% | [2] 25% | [3] 46.2% | [4] 2.85% | [5] 10.1% | [6] 53.9%

CC(C)=Cc1cc(-c2cc(C=C(C)C)[nH]n2)n[nH]1
inactive: [1] -35.4% | [2] -2% | [3] -20.4% | [4] -24.6% | [5] -9.2% | [6] -11.9%

FC(F)(F)c1cccc(N=Cc2ccc(C=Nc3cccc(C(F)(F)F)c3)cc2)c1
inactive: [1] 10.4% | [2] -9.2% | [3] 13.3% | [4] 7.6% | [5] -9% | [6] 1.35%

CCCCCCCCCCCCCCCCN=C1C=Cc2ccccc2C1=NCCCCCCCCCCCCCCCC
inactive: [1] -0.45% | [2] 6.4% | [3] 11.6% | [4] 11.6% | [5] 5.95% | [6] 4.4%

COC(=O)CNC(=O)C(Cc1ccccc1)NC(=O)OCc1ccccc1 (stereo unspecified)
inactive: [1] -4.95% | [2] -3.75% | [3] -1.55% | [4] 1.9% | [5] 15.8% | [6] -3.3%

CCCCCCCCCCCC1=C(O)C(=O)C(Br)=C(O)C1=O
inactive: [1] 39.6% | [2] 14.3% | [3] 44.9% | [4] 19.1% | [5] -9.65% | [6] 49.9%

O=C(O)CCCCC1CCCC1
inactive: [1] 43.4% | [2] 8.3% | [3] 12.2% | [4] 5.25% | [5] 18.5% | [6] 56.4%

CNS(=O)(=O)c1ccc(Cl)cc1
inactive: [1] 29.9% | [2] 11.7% | [3] 13.9% | [4] 13.3% | [5] 5.9% | [6] 20.1%

C/C(=N/O)C1CC(C)([N+](=O)[O-])CCC1(C)O (stereo unspecified)
inactive: [1] -8.15% | [2] -13.6% | [3] -19.2% | [4] -8.5% | [5] 5.45% | [6] 5.65%

Cc1cc2c(cc1C)C(C)(C)c1c(nc(N)[nH]c1=O)N2C
inactive: [1] 3.7% | [2] -1.1% | [3] 20.5% | [4] -15.7% | [5] -0.45% | [6] 1.7%

CSc1cccc(NC(=S)NN/C(=N/S(=O)(=O)c2ccccc2)N2CCCC2)c1
inactive: [1] 6.3% | [2] -17.6% | [3] -1.35% | [4] 2.3% | [5] -2.9% | [6] -1.2%

CN(C)Cc1cc(C(=O)/C=C/c2ccc(Cl)cc2)cc(CN(C)C)c1O
inactive: [1] -27.6% | [2] -22.1% | [3] -20.9% | [4] -44.2% | [5] 1.2% | [6] -18.1%

Cc1cc2c(cc1C)N1C(Cl)=C3CCCCC3=C(C#N)C1N2 (stereo unspecified)
inactive: [1] 30.7% | [2] 30.4% | [3] 20.5% | [4] 28.3% | [5] 13.9% | [6] -8.95%

O=[N+]([O-])c1ccc(S(=O)(=O)N/N=C/c2ccco2)cc1
inactive: [1] 14.6% | [2] 5.95% | [3] 0.9% | [4] 9.75% | [5] 13.2% | [6] 23.9%

O=C(Cn1c(=O)oc2ccc(C(=O)c3ccccc3Cl)cc21)c1ccc([N+](=O)[O-])cc1
inactive: [1] -27.6% | [2] -28.3% | [3] 13% | [4] -8.45% | [5] -2.25% | [6] -2.65%

N#Cc1c(N)nc([Se]CC(=O)c2ccc(Cl)cc2)c(C#N)c1-c1ccco1
inactive: [1] -7.45% | [2] -3.45% | [3] 2.3% | [4] 9.4% | [5] 4.1% | [6] 10.9%
